In the library only some 3.1% were active in any assay of this set; here they are far more common.
DENV2 CPE: inhibitors of DENV2 cytopathic effect, primary screen, cell-based, plate reader, single concentration | DENV2-infected cells, cytopathic effect rescue | CPE inhibition, % at 9.99 µM | 350,000 compounds, 1.7% hits; in the data active means CPE inhibition above about 20%, passing the limit was not always enough; inconclusive means no clear call, values can overlap the other calls; tested in BHK-21 cells
MLL AF4-AF9 inh: inhibitors of AF4 peptide binding to AF9, primary screen, biochemical, AlphaScreen, biotin-AF4 peptide, FLAG-AF9, single point; Protein AF-9 (Homo sapiens), P42568; inhibition, % at 10 µM; 350,000 compounds, 0.47% hits;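 active means every replicate reaching a set inhibition limit, whatever the replicate mean, cut at about 25% in these data; inconclusive means mean inhibition reaches that limit but some replicates miss it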
RAD52 anneal inh: RAD52 DNA annealing inhibitors, primary screen, biochemical, FRET, single point, set 2; DNA repair protein RAD52 homolog (Homo sapiens), P43351; recombinant RAD52 DNA annealing, FRET fluorescence; inhibition, % at 18.7 µM; 360,000 compounds, 0.46% hits;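 active means every replicate showing at least 50% inhibition; inconclusive means mean inhibition at least 50% but not in every replicate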
RAD54 branch: inhibitors of human RAD54 branch migration, primary screen, biochemical, fluorescence, single point; RAD54 Holliday junction branch migration, FAM/BHQ fluorescence; inhibition, % at 10.4 µM; DNA repair and recombination protein RAD54-like (Homo sapiens), Q92698; 360,000 compounds, 0.14% hits;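 active means mean normalized replicate activity at least 40 and at least half of replicates scoring 40 or more; inconclusive means only one of the two criteria met; inactive means mean below 40 and under half of replicates reaching 40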;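 further: inhibitors cause a drop in the FAM fluorescence signal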
INS-1E GSIS act: GLuc luminescence reporter in INS-1E cells, primary screen for activators of glucose-dependent secretion of insulin. 370,000 compounds, 0.61% hits. activation, % at 16.6 µM. INS-1E GLuc reporter insulin secretion, 2-3 h;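 active means lowest replicate activation of at least 40%, so every replicate reaches that level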
dFosB act: activators of delta FosB homodimer, primary screen, biochemical, fluorescence polarization, TAMRA-CDK5 oligo, single point; purified delta FosB; percent of positive-control signal above neutral wells; activation, % at 25 µM; 340,000 compounds, 0.99% hits;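 active means mean activation above about 17%, with every replicate also reaching it, limit read from the data, passing the limit was not always enough; inconclusive means only one of the two conditions met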
Target sequence (P13346 whole entry, looked up): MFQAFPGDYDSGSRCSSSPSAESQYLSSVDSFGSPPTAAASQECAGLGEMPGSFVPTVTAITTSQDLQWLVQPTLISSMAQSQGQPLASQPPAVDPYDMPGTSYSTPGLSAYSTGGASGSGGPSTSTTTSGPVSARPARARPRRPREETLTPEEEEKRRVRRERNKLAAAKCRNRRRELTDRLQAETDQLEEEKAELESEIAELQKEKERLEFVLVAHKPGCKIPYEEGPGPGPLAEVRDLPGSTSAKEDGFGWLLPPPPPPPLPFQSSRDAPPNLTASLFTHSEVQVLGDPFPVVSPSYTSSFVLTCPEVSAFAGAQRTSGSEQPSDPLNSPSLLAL
A number is an active result; - = inactive; ? = inconclusive; . = no result given.

SMILES	DENV2 CPE	MLL AF4-AF9 inh	RAD52 anneal inh	RAD54 branch	INS-1E GSIS act	dFosB act
CC(C)CNC(=O)C1(C)CCCCCN1C(=O)c1csnn1 (stereo unspecified)	113	-	-	-	-	.
OC(c1ccccc1)(c1ccccc1)C1CCN(CCCOc2cccc(OC(F)(F)F)c2)CC1	?	-	-	.	160	.
Cc1ccc(C(=O)N2[C@@H]3CN(C)C(=O)[C@@]2(C)[C@H]2C(=O)N(C)C(=O)[C@@H]32)cc1	-	-	-	-	-	-
COCC(=O)Nc1ccc2c(c1)[C@H]1C[C@@H](CC(=O)NCc3cccnc3)O[C@@H](CO)[C@H]1O2	-	-	-	-	-	.
CCCCCCn1c(O)c(/C=C2\C=NN=C2c2ccccc2)sc1=S	.	.	.	.	164	-
CNC[C@H]1Oc2c(NS(=O)(=O)c3ccc(C)cc3)cccc2C(=O)N([C@H](C)CO)C[C@H]1C	-	-	-	-	-	.
C[C@H](CO)N1C[C@H](C)[C@@H](CN(C)S(=O)(=O)c2ccc(F)cc2)OCCCC[C@H](C)Oc2ccc(NC(=O)c3ccccc3)cc2C1=O	-	-	-	-	-	.
O=C(Nc1ccccc1)N1CCCCN2[C@H](CO)[C@H](c3ccc(C#CC4CC4)cc3)[C@H]2C1	33.8	-	-	-	-	.
O=C(c1ccncc1)N1CC2(C1)[C@H](c1ccccc1)[C@@H](CO)N2CC1CCOCC1	73.4	-	-	.	-	.
COc1ccccc1CN1C[C@H](C)[C@@H](OC)CN(C)C(=O)c2ccc(NC(C)=O)cc2OC[C@H]1C	-	-	-	-	-	.
Clc1nc(Cl)c2ncn(-c3ccccc3)c2n1	-	-	-	-	-	-
COc1ccc(S(=O)(=O)N[C@H]2CC[C@@H](CC(=O)NCc3ccccc3F)O[C@@H]2CO)cc1	?	-	-	-	-	.
C[C@@H]1CN([C@H](C)CO)C(=O)c2cc(NC(=O)Nc3ccc(C(F)(F)F)cc3)ccc2O[C@@H]1CN(C)Cc1ccccc1	83.2	-	-	-	-	.
CN(C)CC/C=C1/c2ccccc2Sc2c(O)cc(Cl)cc21	.	.	.	-	.	-
CCCCCCn1cc(C(=O)O)c(=O)c2cc(F)c(N3CCN(C)CC3)cc21	.	.	.	-	.	-
COC(=O)C1=C(C)N(Cc2ccc(C(F)(F)F)cc2)C(=NCc2ccc(C(F)(F)F)cc2)NC1c1ccc(F)cc1 (stereo unspecified)	-	-	-	.	.	.
C[C@H]1CN([C@@H](C)CO)C(=O)Cc2cc(NS(=O)(=O)c3ccccc3)ccc2O[C@H]1CN(C)S(=O)(=O)c1ccc(Cl)cc1	-	.	.	-	-	.
Cn1c2ccccc2c(=O)c2cc(C#Cc3ccccn3)ccc21	-	-	-	-	-	-
O=C(Nc1cccc([N+](=O)[O-])c1)Nc1cccc([N+](=O)[O-])c1	-	-	-	.	-	-
CN(C)C(=O)[C@@H]1[C@@H](CO)[C@@H]2Cn3c(ccc(-c4cccc(F)c4)c3=O)[C@@H]2N1C(=O)c1ccccn1	.	.	.	.	-	.
Cc1noc(C)c1NC(=O)N(C)C[C@@H]1Oc2ccc(NC(=O)NC(C)C)cc2C(=O)N([C@@H](C)CO)C[C@H]1C	45	-	-	-	-	.
CCN1CCc2c(sc(NC(=O)c3ccc(S(=O)(=O)N(CC)c4ccccc4)cc3)c2C(N)=O)C1	-	-	-	-	.	40.8
O=c1[nH]c2ccccc2c2nc(-c3cccc(S(=O)(=O)N4CCCC4)c3)nn12	-	-	-	-	-	53
Cc1ccc(NS(=O)(=O)c2ccc3c(c2)oc(=O)n3C)cc1	-	-	-	-	-	-
CC(=O)N1N=C(c2ccc(Br)cc2)OC1(C)CC(=O)Nc1ccccc1 (stereo unspecified)	.	.	.	.	57	-

From PubChem
